Measurements from PubChem BioAssay AID1850 (Southern Research Specialized Biocontainment Screening …, 2009).
In all, about 310,000 compounds went through this assay and about 1,000 (0.32%) were called active. A selection follows. Entries with a potency or affinity are not part of this list. Unmarked numbers belong to inactive results. How the calls were made is not given here.

Experiment: Inhibition of PhoP regulon, Salmonella typhi GFP reporter cells, confirmation, 4 h (AID 1850);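 further: 0% = induced wells with vehicle and 100% = uninduced wells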
Settings: Salmonella Typhi PhoP-promoter GFP reporter, fluorescence, at 50 µM, stronger effect = higher value
`Cc1ccc2nc(C)c(Cl)c(=O)n2c1` showed an inhibition of -9.57%.
Molecule `COc1ccc(CCNC(=O)CCCCC(=O)NCCc2ccc(OC)cc2)cc1` has an inhibition of -3.5%.
With `O=S(=O)(NC1CCCCCC1)c1cccc2cccnc12` the inhibition was 5.87%.
Molecule `COc1ccc(C(=O)O/N=C(/c2ccccc2)c2ccncc2)cc1OC` has an inhibition of -4.7%.
For `COc1c(O)c(O)c2oc(-c3ccccc3)cc(=O)c2c1OC`, the inhibition was 9.73%.
Work on `O=c1cc(-c2ccc(O)cc2)oc2cc(O)cc(O)c12` yielded an inhibition of 1.38%.
Molecule `CCOC(=O)CC1(C)OCC(C[N+]2(C)CCCCC2)O1` (stereo unspecified) has an inhibition of 5.82%.
Molecule `COC(=O)[C@@H]1C[C@@]2(O)[C@H](O)[C@H](O)[C@H](O)C[C@H]2N1Cc1ccc(-c2ccccc2)cc1` has an inhibition of -7.22%.
Molecule `COC(=O)c1ccc2c(=O)n(Cc3ccc(C(=O)NCCCN4CCC(C)CC4)cc3)c(=S)[nH]c2c1` has an inhibition of 2.98%.
Molecule `CC1CCN(CCNC(=O)c2ccc3c(=O)n(Cc4ccc(Cl)cc4)c(=S)[nH]c3c2)CC1` has an inhibition of 4.39%.
`COc1ccc(S(=O)(=O)NN(C)c2ncc(C(F)(F)F)cc2Cl)cc1` gave an inhibition of 2.03%.
For `CC(=O)NCCC(=O)NCC1(N(C)Cc2ccccc2)Cc2ccccc2C1`, the inhibition was -1.56%.
`c1ccc(-c2cc(N3CCCCC3)nc(-c3ccccc3)n2)cc1` showed an inhibition of 5.32%.
With `CO[C@@]12[C@H](COC(N)=O)C3=C(C(=O)C(C)=C(N)C3=O)N1C[C@@H]1N[C@@H]12` the inhibition was 6.71%.
`O=C(ONC1=NCCCCC1)c1cccc([N+](=O)[O-])c1` showed an inhibition of -5.28%.
Work on `Cc1ccnc(-n2c(C)nc3ccccc3c2=O)c1` yielded an inhibition of -16%.
Work on `O=C(NC1CC2CCCC(C1)N2C(=O)Nc1ccccc1)c1ccccc1` (stereo unspecified) yielded an inhibition of -0.41%.
Molecule `COc1cc(C)c(CN2CCC(n3nccc3NC(=O)C3CCOC3)CC2)cc1C` (stereo unspecified) has an inhibition of -6.02%.
Molecule `CC(C)N1CC(C(=O)Nc2ccc(C#N)cc2)CC1=O` (stereo unspecified) has an inhibition of -2.49%.
`Cc1ncc(CC(=O)n2cc(C(=O)c3cc(F)ccc3O)cn2)s1` gave an inhibition of 23.5%.
`Cc1cc(Cl)ccc1OCC(=O)n1cc(C(=O)c2cc(Cl)ccc2O)cn1` showed an inhibition of -8.17%.
With `O=C(NCCc1ccccc1)c1nccc2ccccc12` the inhibition was 3.49%.
`COCCC(=O)N1CCC(Oc2ccc(C(=O)N3CCC[C@H]3CO)cc2)CC1` showed an inhibition of -1.9%.
Work on `CCOC(=O)C1CCCN(C2CCN(Cc3nc(Cc4ccccc4)no3)CC2)C1` (stereo unspecified) yielded an inhibition of -4.46%.
With `O=C(O)c1cc(S(=O)(=O)NC(CO)C(O)c2ccc([N+](=O)[O-])cc2)ccc1Br` (stereo unspecified) the inhibition was 5.04%.
For `CS(=O)(=O)c1ccc(C(=O)NCc2ccccc2F)cc1`, the inhibition was 2.01%.
For `Cc1ccc(NC(=S)NC(CO)C(O)c2ccc([N+](=O)[O-])cc2)cc1` (stereo unspecified), the inhibition was 8.81%.
Work on `CS(=O)(=O)c1ccc(C(=O)NC(Cc2ccccc2)c2ccccc2)cc1` (stereo unspecified) yielded an inhibition of 2.4%.
In the case of `Cc1ccc(-n2nc(C(=O)NN)c(C)c(C#N)c2=O)cc1Cl`, the inhibition is reported as -0.01%.
Molecule `CCOC(=O)N1CCC(NC(=O)c2ccccc2C(=O)O)CC1` has an inhibition of 2.93%.
For `CCN(CC)S(=O)(=O)c1ccc(C)c(NC(=O)COc2ccc3c(C)cc(=O)oc3c2)c1`, the inhibition was -6.3%.
With `CCCn1nnc(NC(=O)c2ccc([N+](=O)[O-])cc2Cl)n1` the inhibition was -8.6%.
Work on `Fc1ccc(-c2nc3ccccn3c2NCc2ccc3c(c2)OCO3)cc1` yielded an inhibition of -6.33%.
With `Cc1ccc(CNC(=O)C(=O)NCCC2=CCCCC2)cc1` the inhibition was -20.6%.
`Cc1ccc(NC(=S)NCCC2=CCCCC2)cc1` gave an inhibition of -0.73%.
Work on `O=C(NCCC1=CCCCC1)C(=O)NCc1ccccc1` yielded an inhibition of -1.97%.
Molecule `Clc1ccc(CNCCC2=CCCCC2)cc1` has an inhibition of -4.93%.
With `CC(C)[C@H](NC(=O)c1ccccc1Cl)C(=O)OCc1cc([N+](=O)[O-])cc2c1OCOC2` the inhibition was -4.37%.
Molecule `O=C(O)CCC(=O)Nc1nc2nccc(-c3ccccc3)n2n1` has an inhibition of -7.87%.
With `CCOc1cc(/C=C2/C(=N)N3N=C(C)SC3=NC2=O)ccc1OS(=O)(=O)c1ccc(C)cc1` the inhibition was 18.2%.
Molecule `O=C(Nc1cc2c3c(c1)CC(=O)N3CCC2)c1ccc(Br)o1` has an inhibition of 2.71%.
For `CCNC(=S)NNC(=O)c1cc(-c2cccc(OCC)c2)nc2ccccc12`, the inhibition was 10.8%.
In the case of `O=C(CCc1ccccc1)NNC(=O)c1ccccc1Br`, the inhibition is reported as -5.24%.
Work on `CCNc1ccc(C2(O)C(=O)c3ccccc3C2=O)cc1` yielded an inhibition of -8.28%.
In the case of `O=[N+]([O-])c1cc2cccnc2c2ncccc12`, the inhibition is reported as -13.3%.
`Cc1ccc([N+](=O)[O-])c2cccnc12` showed an inhibition of -3.26%.
With `O=[N+]([O-])c1cccc2c(Cl)ccnc12` the inhibition was 5.29%.
Work on `O=[N+]([O-])c1ccc(O)c2cccnc12` yielded an inhibition of 2.39%.
`Clc1cc2cccnc2c2ccccc12` showed an inhibition of -17.8%.
With `O=[N+]([O-])c1ccc(Cl)c2cccnc12` the inhibition was -13%.
Molecule `Oc1ccc(F)c2cccnc12` has an inhibition of 8.36%.
With `Oc1c(I)cc(I)c2cccnc12` the inhibition was 8.57%.
In the case of `Cc1oc2cc3oc(=O)c(CC(=O)NCC(=O)N[C@@H](C(=O)O)c4ccccc4)c(C)c3cc2c1C`, the inhibition is reported as 3.13%.
`Cc1ccccc1OCC(=O)Nc1nc2ccccc2[nH]1` showed an inhibition of 9.79%.
In the case of `COc1cccc(CN2CCNC(=O)C2CC(=O)N2CCOc3ccccc3C2)c1OC` (stereo unspecified), the inhibition is reported as -0.13%.
`O=c1cc(-c2ccccc2)nc(SCCOc2ccccc2Cl)[nH]1` gave an inhibition of 3.72%.
Molecule `Cc1ccc(C(=O)Nc2cccnc2)cc1S(=O)(=O)N1CCCC1` has an inhibition of -5.54%.
With `O=c1[nH]c(=S)[nH]c(O)c1N=Nc1ccc2c(c1)OCO2` the inhibition was -4.29%.
`Cc1ccc(Cl)cc1N1CCN(C(=O)Cc2ccc(-n3c(=O)[nH]c4ccsc4c3=O)cc2)CC1` gave an inhibition of 2.93%.
Work on `O=C1Nc2ccccc2/C1=C/c1ccccc1F` yielded an inhibition of -2.26%.
In the case of `O=C(c1nc2ccccn2c1CN1CCN(c2ccccc2O)CC1)N1CCCC1`, the inhibition is reported as -2.41%.
For `OC(C#CCN1CCCCC1)c1ccccc1` (stereo unspecified), the inhibition was -17.1%.
`Cc1ccc(NC(=O)CSc2ncccc2C(=O)Oc2cccc([N+](=O)[O-])c2)cc1Cl` showed an inhibition of -7.7%.
In the case of `CCOc1ccc(S(=O)(=O)NCCC(=O)NCc2cccnc2)cc1`, the inhibition is reported as 9.15%.
With `C#CCOCCOCCOCCNc1nc(N2CCN(C(=O)CCCCCCCCCCNC(=O)[C@@H](CCC(=O)O)n3cc(CCCCCN)nn3)CC2)nc(N2CCN(C(=O)CCCCCCCCCCNC(=O)[C@H]([C@@H](C)CC)n3cc(CCCCCN)nn3)CC2)n1` the inhibition was -8.02%.
`C#CCOCCOCCOCCNc1nc(N2CCN(C(=O)CCCCCCCCCCNC(=O)[C@H]([C@@H](C)CC)n3cc(CCCCCN)nn3)CC2)nc(N2CCN(C(=O)CCCCCCCCCCNC(=O)[C@H](CCCCN)n3cc(CCCC(=O)O)nn3)CC2)n1` showed an inhibition of -21.1%.
`C#CCOCCOCCOCCNc1nc(N2CCN(C(=O)CCCCCCCCCCNC(=O)[C@H]([C@@H](C)CC)n3cc(CCCCCN)nn3)CC2)nc(N2CCN(C(=O)CCCCCCCCCCNC(=O)[C@@H]([C@H](C)O)n3cc(C)nn3)CC2)n1` showed an inhibition of 60.5%.
For `C#CCOCCOCCOCCNc1nc(N2CCN(C(=O)CCCCCCCCCCNC(=O)[C@H](CCCCN)n3cc(CCO)nn3)CC2)nc(N2CCN(C(=O)CCCCCCCCCCNC(=O)[C@@H]([C@H](C)O)n3cc(C)nn3)CC2)n1`, the inhibition was -15.8%.
Molecule `CCC(Oc1ccc(C)cc1)C(=O)Nc1ccc2c(c1)n(C)c(=O)n2C` (stereo unspecified) has an inhibition of -3.92%.
In the case of `CCNC(=O)CC1SC(=Nc2cccc3ccccc23)N(C)C1=O` (stereo unspecified), the inhibition is reported as -5.94%.
In the case of `CCN(CC(=O)NC(=O)Nc1ccccc1F)Cc1ccccc1`, the inhibition is reported as -3.48%.
With `CCN1CCN(C(=O)CCCn2c(C)c3cnn(-c4ccccc4)c(=O)c3c2C)CC1` the inhibition was -6.37%.
Molecule `O=C(CN(CCO)c1ccccc1)Nc1ccc(Cl)c(S(=O)(=O)N2CCOCC2)c1` has an inhibition of -1.19%.
Molecule `Clc1ccc2[nH]c3c(NCCN4CCOCC4)ncnc3c2c1` has an inhibition of 0.11%.
Work on `C=CCNc1ncnc2c1[nH]c1ccccc12` yielded an inhibition of -0.69%.
In the case of `Cc1ccc2[nH]c3c(NCc4ccccc4)ncnc3c2c1`, the inhibition is reported as -1.37%.
Molecule `Clc1ccc2[nH]c3c(NCC4CCCO4)ncnc3c2c1` (stereo unspecified) has an inhibition of -14%.
Work on `CCCNC(=O)c1oc2ccc3c(c2c1C)C=CC(C)(C)O3` yielded an inhibition of -5.94%.
`Cc1nc2ccccn2c1C(=O)NNC(=S)Nc1ccc(Cl)cc1` gave an inhibition of 0.64%.
For `COc1ccc(C[C@H]2CN3C(=NC[C@H]3Cc3ccccc3)N2CCNC(=O)c2ccc(C)c(Br)c2)cc1`, the inhibition was 26.2%.
`Cc1ccc(C(=O)NCCN2C3=NC[C@H](Cc4ccc(O)cc4)N3C[C@H]2Cc2ccc(O)cc2)cc1Br` showed an inhibition of 12.4%.
`O=C(Nc1ccnn1C1CCN(C/C=C/c2ccccc2)CC1)C1CCCC1` showed an inhibition of -2.03%.
`COC(=O)C1=NN(c2ccc(C)cc2)C2(S1)SC(C(C)=O)=C(C)N2c1ccccc1` (stereo unspecified) gave an inhibition of -16.3%.
`OC(CNCc1ccccc1)COc1ccccc1` (stereo unspecified) showed an inhibition of 18.5%.
In the case of `Cc1cc(Cl)ccc1OCC(O)CNCCc1ccc(S(N)(=O)=O)cc1` (stereo unspecified), the inhibition is reported as -14.1%.
Work on `CC(C)(C)NCC(O)COc1ccc(Br)cc1` (stereo unspecified) yielded an inhibition of -6.26%.
With `COc1ccc(CCNCC(O)COc2ccc(Cl)cc2)cc1OC` (stereo unspecified) the inhibition was 5.92%.
In the case of `COc1ccc(NCC(O)COc2ccc(C(C)(C)C)cc2)cc1` (stereo unspecified), the inhibition is reported as 10.5%.
With `OC(CNCCC(c1ccccc1)c1ccccc1)COc1ccccc1` (stereo unspecified) the inhibition was -4.1%.
`CC(=O)c1cccc(OCC(O)CNCCc2ccc(Cl)cc2)c1` (stereo unspecified) gave an inhibition of 4.73%.
For `OC(CNCc1ccc(Cl)cc1)COc1ccccc1` (stereo unspecified), the inhibition was 11.1%.
